High-throughput results from PubChem BioAssay.
An excerpt weighted towards active compounds, which were near 0.85% of everything screened.
GLS inh: qHTS for Inhibitors of Glutaminase (GLS). AID 624170, 2012. Glutaminase kidney isoform, mitochondrial (Homo sapiens), O94925. actives 0.21% (n = 410,000). Potency, µM (top dose mostly 45.5 µM), for the others: at the highest dose activity change, negative = inhibition, hits mostly inhibitors. GLS enzymatic activity, qHTS titration
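hKGA in 45 mM KH2PO4 pH 8.2, 0.02% Tween-20 with pin-transferred compounds; 1 mM L-glutamine (stock) plus glutamate oxidase/HRP/Amplex Red coupling added. Fluorescence read initially and after 30 min at RT.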
BLM helicase inh: qHTS Assay for Inhibitors of Bloom's syndrome helicase (BLM) | RecQ-like DNA helicase BLM (Homo sapiens), P54132 | recombinant BLM DNA unwinding, fluorescence dequenching | Potency, µM (doses to about 56.1 µM), for the others: at the highest dose activity change, negative = inhibition, hits mostly inhibitors | actives 0.2% (n = 350,000);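 note: plate controls were vehicle for no effect and no enzyme for full effect; nearly all actives have a fitted effect of over 35% in size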
Tb PGK inh: qHTS Assay to Find Inhibitors of Phosphoglycerate Kinase | PGK/GAPDH coupled, Kinase-Glo luminescence, 60 min | Potency, µM (top dose mostly 57.5 µM), for inactives: at the top dose activity change, negative = inhibition, usual class: inhibitors | actives 0.043% (n = 380,000) | AID 602233, 2012; note: nearly all actives have a fitted effect of over 60% in size
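Recombinant glycosomal PGK reaction used 1,3-bisphosphoglycerate generated in-well by GAPDH (100nM final) in 100mM TEA pH 7.6, 5mM MgCl2, 0.01% Tween-20. After 60 minutes at room temperature, ATP was read by Kinase-Glo Plus luminescence end-point.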
TDP1 inh: qHTS Assay for Inhibitors of Tyrosyl-DNA Phosphodiesterase (TDP1); Tyrosyl-DNA phosphodiesterase 1 (Homo sapiens), Q9NUW8; recombinant TDP1, AlphaScreen DNA substrate cleavage; Potency, µM (titrated, usually from 130 µM), inactives show at the highest dose activity change, negative = inhibition, actives largely listed as inhibitors; actives 0.28% (n = 350,000); AID 485290, 2010; note: nearly all actives have a fitted effect of over 40% in size
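E. coli-derived human Tdp1, 1 nM final. Cpd preinc 15 min RT; substrate 15 nM final, 5 min RT; AS bead mix 10 ug/ml final, 10 min RT. Signal loss = tyrosine-FITC cleavage. No-enzyme wells = max signal.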
APE1 inh-1: qHTS Assay for Inhibitors of the Human Apurinic/apyrimidinic Endonuclease 1 (APE1); actives 0.35% (n = 350,000); recombinant APE1, TAMRA/BHQ-2 abasic DNA cleavage fluorescence; DNA repair nuclease/redox regulator APEX1 (Homo sapiens), P27695; Potency, µM (series often up to 65.8 µM), inactives show at the top dose activity change, negative = inhibition, actives largely listed as inhibitors; AID 2517, 2012;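 note: plate controls were vehicle for no effect and reference inhibitor for full effect; nearly all actives have a fitted effect of over 55% in size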
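Compound pre-exposure to 0.75 nM APE1, 15 min at ambient temperature. Reaction initiated with 50 nM TAMRA/BHQ-2 THF substrate, read immediately in kinetic mode, 525 nm excitation, 598 nm emission.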
RECQ1 inh: qHTS Assay for Inhibitors of RecQ-Like Dna Helicase 1 (RECQ1); actives 0.54% (n = 240,000); RECQ1 DNA unwinding, red fluorescence kinetic read; Potency, µM (series often up to 57.3 µM), for inactives: at the highest dose activity, negative = inhibition, usual class: inhibitors; ATP-dependent DNA helicase Q1 (Homo sapiens), P46063;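 note: plate controls were vehicle for no effect and no enzyme for full effect; nearly all actives have a fitted effect of over 30% in size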
Target sequence (P46063 whole entry, looked up): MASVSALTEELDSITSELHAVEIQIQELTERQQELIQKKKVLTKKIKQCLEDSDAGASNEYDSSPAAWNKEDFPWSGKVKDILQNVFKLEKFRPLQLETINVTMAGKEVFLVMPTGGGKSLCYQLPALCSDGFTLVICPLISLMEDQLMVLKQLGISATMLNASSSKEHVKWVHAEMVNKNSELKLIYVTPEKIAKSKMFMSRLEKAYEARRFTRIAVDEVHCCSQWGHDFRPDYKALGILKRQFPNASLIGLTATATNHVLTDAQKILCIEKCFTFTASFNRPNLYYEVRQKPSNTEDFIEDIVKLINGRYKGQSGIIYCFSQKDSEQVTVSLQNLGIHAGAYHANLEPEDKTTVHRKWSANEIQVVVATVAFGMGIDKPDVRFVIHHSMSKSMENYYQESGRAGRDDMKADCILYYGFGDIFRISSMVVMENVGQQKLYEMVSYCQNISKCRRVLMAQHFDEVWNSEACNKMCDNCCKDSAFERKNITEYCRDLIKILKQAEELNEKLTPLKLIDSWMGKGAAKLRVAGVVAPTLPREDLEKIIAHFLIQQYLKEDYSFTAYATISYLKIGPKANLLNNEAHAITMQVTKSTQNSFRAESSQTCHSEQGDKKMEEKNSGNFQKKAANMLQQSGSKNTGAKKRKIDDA
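50 nM RECQ1T1 preincubated 15 min with compound in Tris pH 8.0 buffer with MgCl2, DTT, Tween-20 and 2.5 ug/ml poly(dI-dC); started with 200 nM TAMRA/BHQ-2 forked duplex and 2 mM ATP. Unwinding read as fluorescence (525/598 nm), two reads 2 h apart.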
DNA dye displace: Counterscreen for APE1 Inhibitors: Fluorescent Dye Displacement Assay | shares compounds with APE1 inh-1 | actives 7% (n = 480) | DNA fluorescent dye displacement counterscreen, fluorescence | Potency, µM (titrated, usually from 28.5 µM), without a hit: at the top dose activity change, negative = inhibition, usual class: inhibitors;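 note: loss of thiazole orange fluorescence as the dye is displaced from duplex DNA; 0% = ThO with dsDNA and no compound and -100% = ThO without dsDNA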
EndoIV counter: Counterscreen for APE1 Inhibitors: qHTS Assay for Inhibitors of Endonuclease IV; Potency, µM (series often up to 27.1 µM), without a hit: at the highest dose activity change, negative = inhibition, usual class: inhibitors; shares compounds with APE1 inh-1; actives 4% (n = 560); E. coli Endo IV, fluorogenic AP-site DNA cleavage; AID 2565, 2010;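 note: plate controls were uninhibited enzyme wells for no effect and no enzyme buffer wells for full effect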
APE1 inh-2: Confirmation qHTS Assay for Inhibitors of the Human Apurinic/apyrimidinic Endonuclease 1 (APE1). shares compounds with APE1 inh-1. purified APE1, fluorogenic abasic-site DNA cleavage. Potency, µM (highest dose often 57.1 µM), without a hit: top-dose activity change, negative = inhibition, usual class: inhibitors. actives 44% (n = 750). AID 2572, 2010; note: nearly all actives have a fitted effect of over 30% in size
APE1 FP inh: qHTS FP-Based Assay for Inhibitors of the Human Apurinic/apyrimidinic Endonuclease 1 (APE1); shares compounds with APE1 inh-1; actives 7% (n = 480); APE1 binding to TAMRA-labelled double-stranded DNA, fluorescence polarization displacement; Potency, µM (titrated, usually from 28.5 µM), for the others: at the top dose activity, negative = inhibition, actives largely listed as inhibitors; AID 2573, 2010
Active calls of the source: *; i = inactive; ? = inconclusive; / = no result given; ! = not confirmed by another sample; [ ] = another dose, or the depositor's remark. Calls come from the whole dose curve; as a rule, active = well fitted curve in the direction sought with a large enough effect; inconclusive = small, poorly fitted or top-dose-only effect, or another doubt; inactive = no such curve, though single readings can be large; an effect the other way counts as inactive or inconclusive. Unless noted, % is set by controls: 0 for no effect and ±100 for the full control effect; potency is the fitted concentration of half-maximal effect.

SMILES	GLS inh	BLM helicase inh	Tb PGK inh	TDP1 inh	APE1 inh-1	RECQ1 inh	DNA dye displace	EndoIV counter	APE1 inh-2	APE1 FP inh
CN1C2CCC1CC(OC(=O)c1c[nH]c3ccccc13)C2 (configuration not stated)	5%	-9%	0%	4%[56.1 µM]	19%	?	/	-12%[57.1 µM]	-22%	/
CCOc1ccc(/C=C(\C(=O)O)c2ccc(S(=O)(=O)N3CCCCC3)s2)cc1OC	25%	/	3%	-10%	17%	/	/	/	/	/
C[Se]CC[C@H](N)C(=O)O	1%	1%	/	/	/	/	/	/	/	/
N#Cc1ccccc1-c1nc(NCCN2CCOCC2)c2ccccc2n1	/	-4%	/	/	1%	i	/	/	/	/
Cc1ccc(CSCC(Nc2ccc(C(=O)O)cc2[N+](=O)[O-])C(=O)O)cc1 (configuration not stated)	1%	0%	4%	0%	11%	19%	/	/	/	/
O=C(O)c1cc(-c2ccc(/C=C3\NC(=O)N(c4ccccc4)C3=O)o2)ccc1Cl	?	5%	-25%	8.9µM*	25µM*	25µM*	/	/	?	/
COc1c(O)cc2c(c1O)C(=O)CC(c1ccccc1)O2 (configuration not stated)	/	-3%	/	1%	25µM*	-10%	-3%	2%	-11%[24.4 µM]	0%
N#Cc1c(-c2ccc(O)cc2)no[n+]1[O-]	/	/	/	/	-12%	/	/	/	/	/
COc1ccc(/C(C)=N/Nc2ccccc2Cl)c(O)c1	-5%	-5%	?	40µM*	?	-10%	/	/	?	/
CC(=O)Nc1ccc(S(=O)(=O)N2CCCN(S(=O)(=O)c3ccc4c(c3)OCCO4)CC2)cc1	/	/	/	2%	/	/	/	/	/	/
NC(=O)c1cccc(-c2noc(-c3ccccc3C(F)(F)F)n2)c1	/	/	/	/	2%	/	/	/	/	/
CC(=O)NN1C(=O)/C(=C/c2ccc(Br)o2)SC1=S	?	-10%	?	?	32µM*	?	-8%	4%	?	19%
CCOC(=O)CNS(=O)(=O)c1cc(-c2nn(C)c(=O)c3ccccc23)ccc1C	48%	1%	-10%	50µM*	35µM*	-3%	-7%	9%	10µM*	-14%
CC1=NN(c2cccc(Cl)c2)C(=O)C1	2%	0%	0%	9%	-1%	1%	/	/	/	/
Nc1ccc(S(=O)(=O)N2CCN(S(=O)(=O)c3c(F)cccc3F)CC2)cc1	/	/	/	1%	/	/	/	/	/	/
Cc1ccc(NC(=O)CN2C(=O)N/C(=C\c3cccn3-c3cccc(C(=O)O)c3)C2=O)cc1	25%	-10%	?	2.8µM*	3.5µM*	?	-5%	-2%	14µM*	14µM*
COc1ccc(-c2nnc3ccc(SCC(=O)NCc4ccco4)nn23)cc1	-2%	1%	-11%	79µM*	?	-28%	/	/	-10%	/
Cc1nn(-c2ccccc2)c(C)c1S(=O)(=O)O	-9%	-6%	-4%	25µM*	-1%	7%	/	/	?	/
O=C(O)c1ccccc1-n1cccc1C(=O)O	5%	-5%	-19%	?	?	-9%	-5%	0%	13µM*	?
CN1C(=O)CC(C)(c2ccccc2)C1=O (configuration not stated)	-1%	/	/	/	/	/	/	/	/	/
NS(=O)(=O)c1ccc(N=Nc2ccc(=O)[nH]c2O)cc1	28%	-3%	?	45µM*	16µM*	0%	/	/	?	/
O=C1NN(c2ccccc2)C(=O)/C1=C/c1ccc(-c2ccc(Cl)c(C(=O)O)c2)o1	?	-11%	?	16µM*	13µM*	?	?	-4%	22µM*	?
O=C1/C(=C/c2ccco2)SC(=S)N1CC1CCCO1 (configuration not stated)	15%	-27%	-16%	-5%	10µM*	22µM*	-7%	-3%	7.9µM*	-12%
NS(=O)(=O)c1ccc(N/N=C/c2ccc(O)c(O)c2O)c([N+](=O)[O-])c1	69%	16µM*	-19%	-10%	2µM*	3.2µM*	13µM*	23%	5.6µM*	-9%
COC/C=C/c1cc(F)c(S(=O)(=O)N2CCN(S(=O)(=O)c3ccc4c(c3)OCCO4)CC2)cc1F	/	/	/	0%	/	/	/	/	/	/
CC(C)(C)n1ncc2c(=O)n(Cc3cccc(OC(F)(F)F)c3)cnc21	/	/	/	/	-4%	/	/	/	/	/
O=S(=O)(NCCNc1nc(-c2ccco2)nc2ccccc12)c1ccccc1	/	/	/	3%	/	/	/	/	/	/
CCOC(=O)c1cc2c(=O)n3ccccc3nc2n(Cc2ccco2)c1=NC(=O)c1ccccc1OC	-3%	-24%	-3%	79µM*!	?	-21%	/	/	-35%	/
COc1c(OC(C)=O)ccc(/C=C/c2ccc3cccc(OC)c3n2)c1[N+](=O)[O-]	12%	-10%	-2%	5%	-1%	-4%	/	/	/	/
O=C(CCCN1C(=O)/C(=C\c2ccco2)SC1=S)Nc1ccc2ccccc2c1	-2%	-25%	-10%	8%	-11%	-19%	/	/	/	/
